{"source": "the supplement of paper PMC8975748", "note": "Where a name gives a salt, the structure may show the parent alone. ± gives the standard deviation of the averaged measurements."}
{"tested_on": "Saccharomyces cerevisiae BY4741 SeMeCo community", "test": "mean cell size (pixel area) (pixels); higher = larger cells", "conditions": "10 µM; 24 h; SM minimal medium", "summary_of_the_method": "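Yeast cells were fixed with paraformaldehyde, imaged by automated confocal microscopy and analysed in Harmony to obtain mean cell pixel area per well. They came from a four-plasmid fluorescent Saccharomyces cerevisiae BY4741 community, each plasmid complementing one auxotrophy and carrying a fluorescent marker. Before imaging, 70 µl of culture at OD600 = 0.3 was incubated for 24 h in SM medium in 384-well plates predosed acoustically with drug (final 10 µM). Values are means of 3 replicates. Same SeMeCo high-content imaging drug screen: Selleck FDA-approved drugs at 10 µM, 24 h in SM medium, 384-well plates, 3 replicates.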"}
{"smiles": "CC[C@H]1OC(=O)[C@H](C)[C@@H](O[C@H]2C[C@@](C)(OC)[C@@H](O)[C@H](C)O2)[C@H](C)[C@@H](O[C@@H]2O[C@H](C)C[C@H](N(C)C)[C@H]2O)[C@](C)(O)C[C@@H](C)/C(=N\\OCOCCOC)[C@H](C)[C@@H](O)[C@]1(C)O", "note": "[Roxithromycin]", "mean cell size": "12.4 ± 0.26"}
{"smiles": "CCC(=O)c1c(O)cc(O)cc1O", "note": "[Flopropione]", "mean cell size": "12.5 ± 0.18"}
{"smiles": "CCCCCNC(=N)N/N=C/c1c[nH]c2ccc(OC)cc12", "note": "[Tegaserod Maleate]", "mean cell size": "12.23 ± 0.022"}
{"smiles": "CC(C)c1c(C(=O)Nc2ccccc2)c(-c2ccccc2)c(-c2ccc(F)cc2)n1CC[C@@H](O)C[C@@H](O)CC(=O)O", "note": "[Atorvastatin]", "mean cell size": "11.1 ± 0.15"}
{"smiles": "COc1ccc(C(C)=O)c(O)c1", "note": "[Paeonol]", "mean cell size": "12.4 ± 0.15"}
{"smiles": "Cc1cc(NS(=O)(=O)c2ccc(N)cc2)no1", "note": "[Sulfamethoxazole sodium]", "mean cell size": "12.3 ± 0.35"}
{"smiles": "NC12CC3CC(CC(C3)C1)C2", "note": "[Amantadine]", "mean cell size": "12 ± 0.17"}
{"smiles": "COC(=O)C1=C(C)NC(C)=C(C(=O)OC(C)(C)CN(C)CCC(c2ccccc2)c2ccccc2)C1c1cccc([N+](=O)[O-])c1", "note": "(stereo unspecified) [Lercanidipine]", "mean cell size": "12.1 ± 0.16"}
{"smiles": "CC1(C)S[C@@H]2[C@H](NC(=O)[C@H](N)c3ccc(O)cc3)C(=O)N2[C@H]1C(=O)O", "note": "[Amoxicillin]", "mean cell size": "12.6 ± 0.28"}
{"smiles": "O=C(O)c1ccccc1C(=O)Nc1ccc(S(=O)(=O)Nc2nccs2)cc1", "note": "[Phthalylsulfathiazole]", "mean cell size": "12 ± 0.48"}
{"smiles": "Clc1ccc(CCC(Cn2ccnc2)Sc2c(Cl)cccc2Cl)cc1", "note": "(stereo unspecified) [Butoconazole]", "mean cell size": "12.08 ± 0.019"}
{"smiles": "CN(Cc1cnc2nc(N)nc(N)c2n1)c1ccc(C(=O)N[C@@H](CCC(=O)O)C(=O)O)cc1", "note": "[Methotrexate disodium]", "mean cell size": "15.01 ± 0.07"}
{"smiles": "Clc1ccc(CCC(Cn2ccnc2)Sc2c(Cl)cccc2Cl)cc1", "note": "(stereo unspecified) [Butoconazole nitrate]", "mean cell size": "12.5 ± 0.15"}
{"smiles": "CC[C@@H]1/C=C(\\C)C[C@H](C)C[C@H](OC)[C@H]2O[C@@](O)(C(=O)C(=O)N3CCCC[C@H]3C(=O)O[C@H](/C(C)=C/[C@@H]3CC[C@H](Cl)[C@H](OC)C3)[C@H](C)[C@@H](O)CC1=O)[C@H](C)C[C@@H]2OC", "note": "[Pimecrolimus]", "mean cell size": "11.6 ± 0.16"}
{"smiles": "CN(Cc1cnc2nc(N)nc(N)c2n1)c1ccc(C(=O)N[C@@H](CCC(=O)O)C(=O)O)cc1", "note": "[Methotrexate]", "mean cell size": "15.5 ± 0.33"}
{"smiles": "CCC[S+]([O-])c1ccc2[nH]c(NC(=O)OC)nc2c1", "note": "(stereo unspecified) [Albendazole Oxide]", "mean cell size": "12.4 ± 0.35"}
{"smiles": "COC(=O)C1=C(C)NC(C)=C(C(=O)OC)C1c1ccccc1[N+](=O)[O-]", "note": "[Nifedipine]", "mean cell size": "12.5 ± 0.2"}
{"tested_on": "Saccharomyces cerevisiae BY4741 SeMeCo community", "test": "z-score of prototroph abundance vs DMSO median; higher = larger share of this subpopulation than in DMSO controls", "conditions": "10 µM; 24 h; SM minimal medium; subpopulation (auxotrophy): Prototroph", "summary_of_the_method": "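Subpopulation abundance was reported as a z-score against the median of vehicle wells. The Saccharomyces cerevisiae BY4741 community, carrying four plasmids that each restored one auxotrophy and encoded a distinct fluorescent protein, was grown 24 h in minimal SM medium in 384-well plates holding library drugs at 10 µM final. Cells were paraformaldehyde-fixed and imaged by automated confocal microscopy, with single-auxotroph fluorescent strains used for thresholds and autofluorescence correction.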"}
{"smiles": "CCCCOc1cc(C(=O)NCCN(CC)CC)c2ccccc2n1", "note": "[Dibucaine HCl]", "z-score of prototroph abundance": 0.15}
{"smiles": "Clc1ccc(CSC(Cn2ccnc2)c2ccc(Cl)cc2Cl)cc1", "note": "(stereo unspecified) [Sulconazole Nitrate]", "z-score of prototroph abundance": -9.61}
{"smiles": "COc1ccc(C2CNC(=O)C2)cc1OC1CCCC1", "note": "(stereo unspecified) [Rolipram]", "z-score of prototroph abundance": 0.66}
{"smiles": "C[C@]12CC[C@@H]3c4ccc(O)cc4CC[C@H]3[C@@H]1CC[C@@H]2OC(=O)CCC1CCCC1", "note": "[Estradiol Cypionate]", "z-score of prototroph abundance": -0.3}
{"smiles": "Cc1cc(/C=C/c2ccc3cc(N(C)C)ccc3[n+]2C)c(C)n1-c1ccccc1", "note": "[pyrvinium]", "z-score of prototroph abundance": 0.55}
{"smiles": "CC(C)Cc1ccc(C(C)C(=O)O)cc1", "note": "(stereo unspecified) [Ibuprofen Lysine]", "z-score of prototroph abundance": 3.98}
{"smiles": "O=C(Cn1cnnn1)N[C@@H]1C(=O)N2C(C(=O)O)=C(CSc3nncs3)CS[C@H]12", "note": "[Ceftezole sodium]", "z-score of prototroph abundance": -0.69}
{"smiles": "CC[N+](C)(C)c1cccc(O)c1", "note": "[Edrophonium chloride]", "z-score of prototroph abundance": -0.67}
{"smiles": "Nc1ccc(S(N)(=O)=O)cc1", "note": "[Sulfanilamide]", "z-score of prototroph abundance": 0.43}
{"smiles": "CCCN(CCC)CCc1cccc2c1CC(=O)N2", "note": "[Ropinirole HCl]", "z-score of prototroph abundance": -0.81}
{"smiles": "CN(C)CCCC1(c2ccc(F)cc2)OCc2cc(C#N)ccc21", "note": "(stereo unspecified) [Citalopram HBr]", "z-score of prototroph abundance": -0.34}
{"smiles": "CN1CCCN=C1/C=C/c1cccs1", "note": "[Pyrantel Pamoate]", "z-score of prototroph abundance": 0.2}
{"smiles": "CCCCCC(=O)O[C@]1(C(C)=O)CC[C@H]2[C@@H]3CCC4=CC(=O)CC[C@]4(C)[C@H]3CC[C@@]21C", "note": "[Hydroxyprogesterone caproate]", "z-score of prototroph abundance": -1.13}
{"smiles": "C[C@]12CCC(=O)C=C1[C@@H]1C[C@@H]1[C@H]1[C@@H]3[C@@H]4C[C@@H]4[C@@]4(CCC(=O)O4)[C@@]3(C)CC[C@@H]12", "note": "[Drospirenone]", "z-score of prototroph abundance": -0.22}
{"smiles": "CC[C@H]1OC(=O)[C@H](C)[C@@H](O[C@H]2C[C@@](C)(OC)[C@@H](O)[C@H](C)O2)[C@H](C)[C@@H](O[C@@H]2O[C@H](C)C[C@H](N(C)C)[C@H]2O)[C@](C)(O)C[C@@H](C)/C(=N\\OCOCCOC)[C@H](C)[C@@H](O)[C@]1(C)O", "note": "[Roxithromycin]", "z-score of prototroph abundance": -0.63}
{"smiles": "CCC(C)(C)c1ccc(CC(C)CN2C[C@@H](C)O[C@@H](C)C2)cc1", "note": "(stereo partly specified) [Amorolfine HCl]", "z-score of prototroph abundance": -9.52}
{"smiles": "CC(=O)N[C@H]1[C@H]([C@H](O)[C@H](O)CO)OC(C(=O)O)=C[C@@H]1NC(=N)N", "note": "[Zanamivir]", "z-score of prototroph abundance": -0.31}
{"smiles": "CCC(=O)c1c(O)cc(O)cc1O", "note": "[Flopropione]", "z-score of prototroph abundance": 0.7}
{"smiles": "CCCCCNC(=N)N/N=C/c1c[nH]c2ccc(OC)cc12", "note": "[Tegaserod Maleate]", "z-score of prototroph abundance": -1.66}
{"smiles": "CC(C)c1c(C(=O)Nc2ccccc2)c(-c2ccccc2)c(-c2ccc(F)cc2)n1CC[C@@H](O)C[C@@H](O)CC(=O)O", "note": "[Atorvastatin]", "z-score of prototroph abundance": -2.62}
{"smiles": "COc1ccc(C(C)=O)c(O)c1", "note": "[Paeonol]", "z-score of prototroph abundance": -0.25}
{"smiles": "Cc1cc(NS(=O)(=O)c2ccc(N)cc2)no1", "note": "[Sulfamethoxazole sodium]", "z-score of prototroph abundance": -0.28}
{"smiles": "NC12CC3CC(CC(C3)C1)C2", "note": "[Amantadine]", "z-score of prototroph abundance": 0}
{"smiles": "NC1CCN(c2nc3c(cc2F)c(=O)c(C(=O)O)cn3-c2ccc(F)cc2F)C1", "note": "(stereo unspecified) [Tosufloxacin p-Toluenesulfonate Hydrate]", "z-score of prototroph abundance": 0.74}
{"smiles": "CC1(C)S[C@@H]2[C@H](NC(=O)[C@H](N)c3ccc(O)cc3)C(=O)N2[C@H]1C(=O)O", "note": "[Amoxicillin]", "z-score of prototroph abundance": -0.05}
{"smiles": "CCC1=C(C)CN(C(=O)NCCc2ccc(S(=O)(=O)NC(=O)N[C@H]3CC[C@H](C)CC3)cc2)C1=O", "note": "[Glimepiride]", "z-score of prototroph abundance": -0.13}
{"smiles": "O=C(O)c1ccccc1C(=O)Nc1ccc(S(=O)(=O)Nc2nccs2)cc1", "note": "[Phthalylsulfathiazole]", "z-score of prototroph abundance": -0.99}
{"smiles": "Clc1ccc(CCC(Cn2ccnc2)Sc2c(Cl)cccc2Cl)cc1", "note": "(stereo unspecified) [Butoconazole]", "z-score of prototroph abundance": -10}
{"smiles": "Cc1ccc(Sc2ccccc2N2CCNCC2)c(C)c1", "note": "[Vortioxetine]", "z-score of prototroph abundance": 0.02}
{"smiles": "CN(Cc1cnc2nc(N)nc(N)c2n1)c1ccc(C(=O)N[C@@H](CCC(=O)O)C(=O)O)cc1", "note": "[Methotrexate disodium]", "z-score of prototroph abundance": 0.74}
{"smiles": "CC[C@@H]1/C=C(\\C)C[C@H](C)C[C@H](OC)[C@H]2O[C@@](O)(C(=O)C(=O)N3CCCC[C@H]3C(=O)O[C@H](/C(C)=C/[C@@H]3CC[C@H](Cl)[C@H](OC)C3)[C@H](C)[C@@H](O)CC1=O)[C@H](C)C[C@@H]2OC", "note": "[Pimecrolimus]", "z-score of prototroph abundance": -1.82}
{"smiles": "CN(Cc1cnc2nc(N)nc(N)c2n1)c1ccc(C(=O)N[C@@H](CCC(=O)O)C(=O)O)cc1", "note": "[Methotrexate]", "z-score of prototroph abundance": -1.88}
{"smiles": "CCC[S+]([O-])c1ccc2[nH]c(NC(=O)OC)nc2c1", "note": "(stereo unspecified) [Albendazole Oxide]", "z-score of prototroph abundance": 0.33}
{"smiles": "COC(=O)C1=C(C)NC(C)=C(C(=O)OC)C1c1ccccc1[N+](=O)[O-]", "note": "[Nifedipine]", "z-score of prototroph abundance": -0.35}
